# Data taken from PubChem BioAssay AID1259415 (National Center for Advancing Translational Sciences (NCATS), 2018).
# Where “and” joins values, the source holds several entries; their conditions need not be identical. Equal values may be shown once. Hit rate of the full screen: of about 410,000 compounds, about 18,000 (4.4%) were called active. Not shown: some 7% with an inconclusive outcome. Cut-off read from the data, not from the text of the source: active = activity change below about -60%; inconclusive = no clear call, values can overlap the other calls; inactive = above about -39%. Many of the other results were omitted from the sample, so actives are more common in it than they were. Some compounds were tested as several samples or in several runs, with calls that do not always agree.
# Assay: qHTS Assay for inhibitors of the human cytomegalovirus (HCMV)
# Conditions: HFF cells, HCMV-luciferase reporter, 72 h; at 57.5 µM; stronger effect = lower value
# How it was run: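 Two compound doses tested in HFFs infected with HCMV-luciferase, MOI 1 PFU/cell, 72 h at 37C. Lysate luminescence read with OneGlo; data normalized against buffer-only and 10uM Salinomycin inhibitor controls.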
# % is set by controls: 0 for no effect and ±100 for the full control effect.
row,Compound,"activity change, negative = inhibition"
1,Cc1ccccc1-c1nc(SCC(=O)N(C)c2ccccc2)c2c(=O)n(C)c(=O)n(C)c2n1,27.2% (inactive)
2,CCN(C(=O)c1sc2cc(OC)ccc2c1Cl)c1ccccc1,-99.2% (active)
3,CC(C)n1ncc2c(C(=O)Nc3ccc(CC#N)cc3)cc(C3CC3)nc21,30.4% (inactive)
4,COc1ccc(C(C)(O)c2nc(-c3cc(F)cc(F)c3)cs2)cc1 (stereo not drawn),-96% (active)
5,C/C(=N\NC(=S)NC1CCCCC1)c1ccc(C)o1,-90.6% (active)
6,Cc1ccc(NC(=O)N2CCC(c3nc4c(nnn4Cc4c(F)cccc4Cl)c(=O)[nH]3)CC2)cc1,-65.5% (active)
7,CCCCN1CCNC1=S,47% (inactive)
8,CCCn1c(N)c(C(=O)CSc2nc3ccccc3c(=O)n2-c2ccc(OC)cc2)c(=O)[nH]c1=O,-29.3% (inactive)
9,O=C(CC1C(=O)NCCN1Cc1ccc(-c2ccccc2)cc1)NCc1ccncc1 (stereo not drawn),11.9% (inactive)
10,Cc1ccc(NC(=O)CSc2nnc3[nH]c(=O)cc(C)n23)cc1Cl,-38.5% (inactive)
11,COC(=O)c1ccc(NC(=O)c2cc(S(=O)(=O)N3CCC(C)CC3)cn2C)cc1,-7.89% (inactive)
12,Cc1nc2c(-c3ccccc3)c(C)nn2c(C)c1CCC(=O)NCCc1ccccc1,11.4% (inactive)
13,CN(CCc1cnn(C)c1)Cc1cn(C)nc1-c1ccccc1F,5.69% (inactive)
14,Cc1ccc2nc(COc3cccc(NC(=O)c4cccc(Cl)c4)c3)cc(=O)n2c1,9.28% (inactive)
15,C=CCN1C=C(C(=O)c2ccccc2)C(=O)CC1,-25.3% (inactive)
16,Cc1ccc2nc(COc3ccc(NC(=O)COc4ccccc4F)cc3)cc(=O)n2c1,20.4% (inactive)
17,CCCCCCCCCCCCC(NC(C)=O)(C(=O)OCC)C(=O)OCC,12.4% (inactive)
18,Cc1ccc(CNC(=O)c2c(O)nc3c(C)cccn3c2=O)cc1,5.82% (inactive)
19,CCN(CC)S(=O)(=O)c1cc([N+](=O)[O-])ccc1N=Nc1c(O)n(C)c2ccccc12,-37.9% (inactive)
20,CC(C)N(Cc1ccccc1)C(=O)COC(=O)c1ccccc1SCC(=O)N1CCCC1,-8.52% (inactive)
21,C[C@H]1CN([C@@H](C)CO)C(=O)Cc2cc(NS(C)(=O)=O)ccc2O[C@@H]1CN(C)CC1CC1,-70.1% (active)
22,CC1(C)CCSC(/C=C/c2ccccc2)=N1,-97.3% (active)
23,OC(c1ccccc1)c1nc(-c2cnc3ccccc3c2)cs1 (stereo not drawn),184% (inactive)
24,CCOC(=O)C(C)Sc1nnc(CSc2nc3nc(C)cc(C)n3n2)o1 (stereo not drawn),-27.1% (inactive)

row,Compound,"activity change, negative = inhibition"
1,Cc1ccc(N(CC(=O)NCC2CCCO2)C(=O)CNS(=O)(=O)c2ccc(Cl)cc2)cc1 (stereo not drawn),43.5% (inactive)
2,CSc1nc(C)nc2c1c(=O)n(C)c(=O)n2C,6.36% (inactive)
3,CCOC(=O)c1c(NC(=O)COC(=O)c2ccc(S(=O)(=O)C(F)F)cc2)sc(C(=O)N(C)C)c1C,6.79% (inactive)
4,CC(=O)c1c(C)oc2ccc(NS(=O)(=O)c3ccccc3)cc12,-24.7% (inactive)
5,COCCCNC(=O)c1cccc2c(-c3ccc(O)c(OC)c3)coc12,71.3% (inactive)
6,CCc1ccccc1NC(=O)Cn1c(=O)n(-c2cccc(C)c2)c(=O)c2c1c1cc(OC)ccc1n2C,-23.1% (inactive)
7,Cc1ccc(C(=O)CSc2nc(-c3ccccc3)nc3c2CCCC3)c(C)c1,2.92% (inactive)
8,O=C(Nn1cc(C(=O)N2CCN(c3ccccc3F)CC2)c2ccccc2c1=O)c1cnccn1,43.2% (inactive)
9,Cc1nn(C(C)C(=O)N2CCOCC2)c(=O)c2nn(-c3ccccc3)c(C)c12 (stereo not drawn),-17.5% (inactive)
10,CC(=O)Nc1ccc(-c2csc(NC(=O)Nc3ccccc3)n2)cc1,-99.1% (active)
11,Cc1cccc(Cc2c(C)nc3nc(SCc4ccccc4Cl)nn3c2C)c1,4.98% (inactive)
12,FC(F)(F)c1nc(-c2ccccc2)ncc1-c1nnnn1-c1ccccc1,-66.2% (active)
13,Cn1c(=O)c2c(nc(Oc3ccc(C#N)cc3)n2Cc2ccc(Cl)cc2Cl)n(C)c1=O,-9.46% (inactive)
14,CCc1nc2cccnc2n1-c1ccc(C(=O)O)cc1,-6.51% (inactive)
15,CC(C)(C)OC(=O)N1CCC(c2c(C(=O)N3CCN(c4cccc(Cl)c4)CC3)cnn2-c2cccc(Cl)c2)CC1,26.6% (inactive)
16,O=C(COc1ncnc2ccccc12)NC(=O)NCc1ccccc1,-32.5% (inactive)
17,COC(=O)c1ccc(-c2nc3cc(NC(C)=O)ccc3o2)cc1,13.5% (inactive)
18,COc1ccc(-c2cnn(C(C)(C)C(=O)Nc3ccccn3)c2)cc1OC,25% (inactive)
19,O=C1C=C[C@]23OCCC[C@@]2(CCCO)CCCC3=C1,-2.29% (inactive)
20,O=C(NNc1cc(Cl)cc(Cl)c1)c1c(F)cccc1Cl,-68.5% (active)
21,O=C(NNC(=O)c1ccccc1[N+](=O)[O-])Nc1ccccc1C(F)(F)F,-0.175% (inactive)
22,O=S(=O)(c1ccc(Br)cc1)c1nc(-c2ccccc2)oc1NCc1cccnc1,-3.8% (inactive)
23,Cc1ccccc1CN1CCC(CNC(=O)c2c(C)oc3ncnc(N4CCCCC4)c23)CC1,-4.04% (inactive)
24,NS(=O)(=O)c1ccc(CCNC(=O)COC(=O)COc2cccc(C(F)(F)F)c2)cc1,-3.4% (inactive)

row,Compound,"activity change, negative = inhibition"
1,CCNS(=O)(=O)c1ccc(NC(=O)CSc2nc(-c3ccco3)cc(C(F)(F)F)n2)cc1,19.7% (inactive)
2,CC(=O)c1ccc(NS(=O)(=O)c2ccc(-c3cc(C)no3)s2)cc1,0% (inactive)
3,CCc1ccc(CNC(=O)C2CCN(c3nn4cc(-c5ccc(F)cc5)nc4s3)CC2)cc1,0% (inactive)
4,O=C(CC1(O)C(=O)N(CN2CCOCC2)c2ccccc21)c1ccccc1 (stereo not drawn),23.8% (inactive)
5,CCN1CCN(c2ccc([N+](=O)[O-])cc2C#N)CC1,-36.6% (inactive)
6,CCCNC(=O)N1CCC2(CC1)CN(C(=O)CN1CCOCC1)[C@H](CO)c1[nH]c3cc(OC)ccc3c12,0.475% (inactive)
7,COc1cc(C(=O)N2CCC(c3ccncc3)CC2)cc(OC)c1OC,18% (inactive)
8,CCOC(=O)c1c(C)[nH]c(C)c1C(=O)COC(=O)/C=C/c1cccc([N+](=O)[O-])c1,-7.36% (inactive)
9,Cc1ccc(NC(=O)Nc2nnc(-c3ccncc3)s2)cc1,-99.3% (active)
10,Clc1ccccc1CSc1nncn2c1cc1occc12,-18.9% (inactive)
11,COc1cc(Cl)c(C)cc1Nc1nnc(-n2nc(C)cc2C)c2ccccc12,16.8% (inactive)
12,CCOc1ccc(NC(=O)Cn2cc(C(=O)c3ccc(C)cc3)c(=O)c3cc4c(cc32)OCCO4)cc1,11.7% (inactive)
13,O=C(CNC(=O)c1n[nH]c2ccccc12)Nc1cc(Cl)ccc1Cl,12.1% (inactive)
14,COC(=O)c1cc(NC(=O)c2sc3ccccc3c2Cl)cc(C(=O)OC)c1,5.87% (inactive)
15,Cc1ccc(-n2nc(CO)c(C(=O)NCCc3ccccc3)n2)cc1,18.9% (inactive)
16,CCc1cc(-c2nnn(CCC3COCCO3)c2CC)ccc1-c1cn(Cc2ccc3ccccc3c2)nn1 (stereo not drawn),-80.6% (active)
17,Cc1ccc(-n2ncc3c(NCCCn4ccnc4)ncnc32)cc1Cl,7.64% (inactive)
18,CC(=O)N1c2ccc(S(=O)(=O)N3CCCC(C(=O)Nc4cccc(Cl)c4)C3)cc2CC1C (stereo not drawn),-62.5% (active)
19,O=C1CC(c2ccc(F)cc2F)c2cc3c(cc2N1)OCO3 (stereo not drawn),-1.6% (inactive)
20,O=C(NN1C(=O)C2C3C=CC(C4CC34)C2C1=O)c1ccc(Cl)cc1 (stereo not drawn),11.6% (inactive)
21,CC=C(C)C(=O)OC1CCN2CC=C(COC(=O)C(O)(C(C)OC)C(C)(C)O)C12 (stereo not drawn),-28.3% (inactive)
22,COc1ccc(NC(=O)Nc2cccc(-c3noc(C)n3)c2)cc1,-15.1% (inactive)
23,O=C(NCc1ccccc1Cl)C1CCN(c2ncnc3c2nc2n3CCCCC2)CC1,0% (inactive) and -68.9% (active)
24,CCCN1CCc2nc(N3CCN(C)CC3)ncc2C1,0.276% (inactive)

row,Compound,"activity change, negative = inhibition"
1,C=Cc1ccc(Cn2c(C(=O)OC)cc3sc(C)cc32)cc1,-33.1% (inactive)
2,COc1ccc2c(c1)c(=O)c(S(=O)(=O)c1ccc(F)cc1)cn2CC(=O)Nc1ccc(C)cc1C,-7.71% (inactive)
3,COC1C(O)C(C)OC(OC2CCC3(C=O)C(CCC4C3CCC3(C)C(C5=CC(=O)OC5)CCC43O)C2)C1O (stereo not drawn),-106% (active)
4,CC(=O)N1c2ccc(S(=O)(=O)N3CCC(C(=O)NCc4ccc(F)cc4)CC3)cc2CC1C (stereo not drawn),-39.5% (inactive)
5,COCCn1c(C)cc(C(=O)CSc2nc3ccccc3c(=O)n2C(C)COC)c1C (stereo not drawn),-66% (active)
6,COc1cccc2c1C(=O)c1c(O)c3c(c(O)c1C2=O)CC(O)(C(C)=NNC(=O)c1ccc(Cl)c(Cl)c1)CC3OC1CC(N)C(O)C(C)O1 (stereo not drawn),-99% (active)
7,O=C(NC(=S)N1CCN(Cc2ccccc2)CC1)c1ccccc1,-3.08% (inactive)
8,CCOC(=O)C(Cc1ccccc1)NC(=O)CCc1c(C)nc2c(c(C)nn2-c2ccc(C)c(C)c2)c1C (stereo not drawn),35.7% (inactive)
9,CCN(CC)CCNC(=O)c1ccc(NC(=O)c2c(F)cccc2Cl)cc1,-23.1% (inactive)
10,Cc1nonc1C1CCCN1Cc1nc(-c2ccc(F)cc2F)oc1C (stereo not drawn),-69.4% (active)
11,COc1ccc2[nH]c3c(c2c1)CCN(C(=O)CCC1CCCC1)C3c1ccc(F)cc1 (stereo not drawn),-81.8% (active)
12,O=C(CCS(=O)(=O)c1cc(Br)cc2c1N(C(=O)C1CC1)CC2)Nc1ccc(Br)cc1F,-5.42% (inactive)
13,OC[C@@H]1CN(Cc2cccs2)C[C@H](n2cnc3c(Nc4ccccc4)ncnc32)O1,-28.3% (inactive)
14,COc1ccc(CCNC(=O)c2cc3cccc4c3n2CC(C)S4)c(OC)c1OC (stereo not drawn),0% (inactive)
15,CCc1n[nH]c(=S)n1/N=C/c1c[nH]c2ccc(Br)cc12,-6.5% (inactive)
16,Cc1ccc2onc(CC(=O)N3CCN(c4ccc(Cl)cc4)CC3)c2c1,-15.9% (inactive)
17,COc1cccc(N2CCN(C(=O)CCCCCn3c(=O)[nH]c4ccccc4c3=O)CC2)c1,-7.41% (inactive)
18,CCOC(=O)N1CCc2c(sc3c2C(=O)NC(c2ccccc2F)N3)C1 (stereo not drawn),-3.15% (inactive)
19,Cc1ccccc1CSCCNC(=O)c1ccc(Cl)c(S(=O)(=O)N2CCOCC2)c1,-33.1% (inactive)
20,Cc1ccc(NC(=O)c2nc(S(=O)(=O)Cc3cccc(C)c3)ncc2Cl)cc1,-94.3% (active)
21,CCc1nnc(SCC(=O)Nc2cc(OC)ccc2OC)nc1CC,0% (inactive)
